Laboratory results reported in PubChem BioAssay AID1159580 (chemical genetic matrix, 2015).
Out of some 5,500 compounds screened, about 2,000 (36%) were called active. Roughly 18% stayed inconclusive and do not appear here. Cut-off read from the data, not from the text of the source: active = normalized growth mostly below about 0.91 (no sharp cut-off); inconclusive = no clear call, values can overlap the other calls; inactive = mostly above about 0.92. This is one part of the list.

Assay: chemical genetic growth profiling, strain panel (AID 1159580);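 note: tested at 20 µM; growth read once vehicle control cultures reached saturation at 30 °C; 1 = growth at the plate median or of vehicle wells; lower values mean less growth of the strain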
Conditions: growth OD
[1] = S. cerevisiae deletion strains, locus YAL040C, strain CLN3, stronger effect = lower value
[2] = S. cerevisiae deletion strains, locus YCL061C, strain MRC1 (second series), stronger effect = lower value
[3] = S. cerevisiae deletion strains, locus YDR363W, strain ESC2, stronger effect = lower value
[4] = S. cerevisiae deletion strains, locus YER002W, strain NOP16, stronger effect = lower value
[5] = S. cerevisiae deletion strains, locus YGR229C, strain SMI1, stronger effect = lower value
[6] = S. cerevisiae deletion strains, locus YJR075W, strain HOC1, stronger effect = lower value
[7] = S. cerevisiae deletion strains, locus YMR307W, strain GAS1, stronger effect = lower value
[8] = S. cerevisiae deletion strains, locus YNL175C, strain NOP13, stronger effect = lower value
[9] = S. cerevisiae deletion strains, locus YNL197C, strain WHI3, stronger effect = lower value
[10] = S. cerevisiae deletion strains, locus YNL224C, strain SQS1, stronger effect = lower value
[11] = S. cerevisiae deletion strains, locus YOR083W, strain WHI5 (second series), stronger effect = lower value
[12] = S. cerevisiae deletion strains, locus YPL055C, strain LGE1, stronger effect = lower value
[13] = S. cerevisiae deletion strains, locus YAL013W, strain DEP1, stronger effect = lower value
[14] = S. cerevisiae deletion strains, locus YDL101C, strain DUN1, stronger effect = lower value
[15] = S. cerevisiae deletion strains, locus YDR150W, strain NUM1, stronger effect = lower value
[16] = S. cerevisiae deletion strains, locus YGR078C, strain PAC10, stronger effect = lower value
[17] = S. cerevisiae deletion strains, locus YHR030C, strain SLT2, stronger effect = lower value
[18] = S. cerevisiae deletion strains, locus YMR263W, strain SAP30, stronger effect = lower value
[19] = S. cerevisiae deletion strains, locus YNL128W, strain TEP1, stronger effect = lower value
[20] = S. cerevisiae deletion strains, locus YNL153C, strain GIM3, stronger effect = lower value

Measured: normalized growth

CN(C)c1ccc(/C=C2\C(=O)Nc3ccccc32)cc1
active: [4] 0.877 | [8] 0.809 | [10] 0.891 | [11] 0.786
inactive: [1] 0.95 | [2] 0.993 | [3] 0.963 | [5] 0.93 | [6] 0.972 | [7] 0.984 | [9] 0.942 | [12] 0.972

Clc1ccc(C=C2c3ccccc3-c3ccccc32)cc1
inactive: [13] 0.988 | S. cerevisiae deletion strains, locus YBR229C, strain ROT2, stronger effect = lower value 0.973 | [14] 0.986 | S. cerevisiae deletion strains, locus YDL134C, strain PPH21, stronger effect = lower value 1 | [15] 0.95 | S. cerevisiae deletion strains, locus YEL061C, strain CIN8, stronger effect = lower value 0.99 | [16] 1 | [17] 0.873 | S. cerevisiae deletion strains, locus YHR087W, strain rtc3, stronger effect = lower value 0.986 | S. cerevisiae deletion strains, locus YJL187C, strain SWE1, stronger effect = lower value 1 | S. cerevisiae deletion strains, locus YJR043C, strain POL32, stronger effect = lower value 0.981 | [6] 0.979 | S. cerevisiae deletion strains, locus YLR039C, strain RIC1, stronger effect = lower value 0.967 | S. cerevisiae deletion strains, locus YLR058C, strain SHM2 (second series), stronger effect = lower value 0.972 | S. cerevisiae deletion strains, locus YLR085C, strain ARP6, stronger effect = lower value 0.996 | S. cerevisiae deletion strains, locus YLR262C, strain YPT6, stronger effect = lower value 0.855 | S. cerevisiae deletion strains, locus YML094W, strain GIM5, stronger effect = lower value 1.03 | S. cerevisiae deletion strains, locus YMR219W, strain ESC1, stronger effect = lower value 0.988 | [18] 0.983 | [7] 1.03 | [19] 0.984 | [20] 0.965 | S. cerevisiae deletion strains, locus YNL298W, strain CLA4 (second series), stronger effect = lower value 0.949 | S. cerevisiae deletion strains, locus YNL322C, strain KRE1, stronger effect = lower value 1 | S. cerevisiae deletion strains, locus YNR030W, strain Alg12, stronger effect = lower value 0.957 | [12] 1.01 | S. cerevisiae deletion strains, locus YPL241C, strain CIN2, stronger effect = lower value 0.995 | S. cerevisiae deletion strains, locus YPR135W, strain CTF4, stronger effect = lower value 0.855 | S. cerevisiae strains, strain wild type, stronger effect = lower value 0.961

O=C1Nc2ccccc2/C1=C\c1ccc(Cl)cc1
active: [17] 0.755 | S. cerevisiae deletion strains, locus YHR205W, strain SCH9, stronger effect = lower value 0.519 | S. cerevisiae deletion strains, locus YLR113W, strain HOG1, stronger effect = lower value 0.692 | S. cerevisiae deletion strains, locus YPL256C, strain CLN2, stronger effect = lower value 0.742
inactive: S. cerevisiae deletion strains, locus YAR019C, strain CDC15, stronger effect = lower value 0.946 | S. cerevisiae deletion strains, locus YBL105C, strain PKC1, stronger effect = lower value 0.943 | S. cerevisiae deletion strains, locus YBR135W, strain CKS1, stronger effect = lower value 0.94 | S. cerevisiae deletion strains, locus YBR136W, strain MEC1, stronger effect = lower value 0.941 | S. cerevisiae deletion strains, locus YBR160W, strain CDC28, stronger effect = lower value 0.947 | S. cerevisiae deletion strains, locus YDL017W, strain CDC7, stronger effect = lower value 0.945 | S. cerevisiae deletion strains, locus YDL028C, strain MPS1, stronger effect = lower value 0.947 | [14] 0.967 | S. cerevisiae deletion strains, locus YDL108W, strain KIN28, stronger effect = lower value 0.948 | S. cerevisiae deletion strains, locus YDL132W, strain cdc53, stronger effect = lower value 0.94 | S. cerevisiae deletion strains, locus YDL214C, strain PRR2, stronger effect = lower value 0.801 | S. cerevisiae deletion strains, locus YDR052C, strain DBF4, stronger effect = lower value 0.954 | S. cerevisiae deletion strains, locus YDR054C, strain cdc34, stronger effect = lower value 0.927 | S. cerevisiae deletion strains, locus YDR226W, strain ADK1, stronger effect = lower value 0.937 | S. cerevisiae deletion strains, locus YDR477W, strain SNF1, stronger effect = lower value 0.817 | S. cerevisiae deletion strains, locus YER123W, strain YCK3, stronger effect = lower value 0.8 | S. cerevisiae deletion strains, locus YER133W, strain GLC7, stronger effect = lower value 0.815 | S. cerevisiae deletion strains, locus YFL009W, strain cdc4, stronger effect = lower value 0.942 | S. cerevisiae deletion strains, locus YFL029C, strain CAK1, stronger effect = lower value 0.95 | S. cerevisiae deletion strains, locus YFR003C, strain YPI1, stronger effect = lower value 0.942 | S. cerevisiae deletion strains, locus YFR019W, strain FAB1, stronger effect = lower value 0.924 | S. cerevisiae deletion strains, locus YFR028C, strain CDC14, stronger effect = lower value 0.941 | S. cerevisiae deletion strains, locus YGR040W, strain KSS1, stronger effect = lower value 0.823 | S. cerevisiae deletion strains, locus YGR052W, strain FMP48, stronger effect = lower value 0.779 | S. cerevisiae deletion strains, locus YGR092W, strain DBF2, stronger effect = lower value 0.82 | S. cerevisiae deletion strains, locus YHR079C, strain IRE1, stronger effect = lower value 0.776 | S. cerevisiae deletion strains, locus YHR082C, strain KSP1, stronger effect = lower value 0.794 | S. cerevisiae deletion strains, locus YIL147C, strain SLN1, stronger effect = lower value 0.944 | S. cerevisiae deletion strains, locus YJL095W, strain BCK1, stronger effect = lower value 0.741 | S. cerevisiae deletion strains, locus YJL128C, strain PBS2, stronger effect = lower value 0.852 | S. cerevisiae deletion strains, locus YJL157C, strain FAR1, stronger effect = lower value 0.819 | S. cerevisiae deletion strains, locus YJR016C, strain ILV3, stronger effect = lower value 0.946 | S. cerevisiae deletion strains, locus YJR066W, strain TOR1 (second series), stronger effect = lower value 0.651 | S. cerevisiae deletion strains, locus YJR066W, strain TOR1, stronger effect = lower value 0.781 | S. cerevisiae deletion strains, locus YKL048C, strain ELM1, stronger effect = lower value 0.862 | S. cerevisiae deletion strains, locus YKL067W, strain YNK1, stronger effect = lower value 0.867 | S. cerevisiae deletion strains, locus YKL101W, strain HSL1, stronger effect = lower value 0.829 | S. cerevisiae deletion strains, locus YKL193C, strain SDS22, stronger effect = lower value 0.942 | S. cerevisiae deletion strains, locus YKL203C, strain TOR2, stronger effect = lower value 0.91 | S. cerevisiae deletion strains, locus YLR133W, strain CKI1, stronger effect = lower value 0.818 | S. cerevisiae deletion strains, locus YLR403W, strain SFP1, stronger effect = lower value 0.714 | S. cerevisiae deletion strains, locus YML070W, strain DAK1, stronger effect = lower value 0.81 | S. cerevisiae deletion strains, locus YMR001C, strain CDC5, stronger effect = lower value 0.94 | S. cerevisiae deletion strains, locus YMR205C, strain PFK2 (second series), stronger effect = lower value 0.825 | S. cerevisiae deletion strains, locus YMR277W, strain FCP1, stronger effect = lower value 0.936 | S. cerevisiae deletion strains, locus YNL006W, strain LST8, stronger effect = lower value 0.956 | S. cerevisiae deletion strains, locus YNL020C, strain ARK1, stronger effect = lower value 0.801 | S. cerevisiae deletion strains, locus YNL161W, strain CBK1, stronger effect = lower value 0.948 | S. cerevisiae deletion strains, locus YNL183C, strain NPR1, stronger effect = lower value 0.788 | S. cerevisiae deletion strains, locus YNL207W, strain RIO2, stronger effect = lower value 0.947 | S. cerevisiae deletion strains, locus YNL222W, strain SSU72, stronger effect = lower value 0.945 | S. cerevisiae deletion strains, locus YNL307C, strain MCK1 (second series), stronger effect = lower value 0.844 | S. cerevisiae deletion strains, locus YOL078W, strain AVO1, stronger effect = lower value 0.951 | S. cerevisiae deletion strains, locus YOL136C, strain PFK27, stronger effect = lower value 0.833 | S. cerevisiae deletion strains, locus YOR061W, strain CKA2, stronger effect = lower value 0.853 | S. cerevisiae deletion strains, locus YOR119C, strain RIO1, stronger effect = lower value 0.9 | S. cerevisiae deletion strains, locus YOR231W, strain MKK1, stronger effect = lower value 0.863 | S. cerevisiae deletion strains, locus YOR329C, strain SCD5, stronger effect = lower value 0.949 | S. cerevisiae deletion strains, locus YPL031C, strain PHO85, stronger effect = lower value 0.816 | S. cerevisiae deletion strains, locus YPL153C, strain RAD53, stronger effect = lower value 0.836 | S. cerevisiae deletion strains, locus YPL204W, strain HRR25, stronger effect = lower value 0.824 | S. cerevisiae deletion strains, locus YPL209C, strain IPL1, stronger effect = lower value 0.943 | S. cerevisiae deletion strains, locus YPR025C, strain CCL1, stronger effect = lower value 0.943 | S. cerevisiae deletion strains, locus YPR106W, strain ISR1, stronger effect = lower value 0.926 | S. cerevisiae deletion strains, locus YPR111W, strain DBF20, stronger effect = lower value 0.917 | S. cerevisiae deletion strains, strain NNK1, stronger effect = lower value 0.92 | S. cerevisiae deletion strains, strain TSCII, stronger effect = lower value 0.949

Cc1cc(C)c(/C=C2\C(=O)Nc3ccccc32)[nH]1
active: [7] 0.887 | [11] 0.847
inactive: [13] 0.967 | [1] 1.06 | [2] 0.994 | [15] 0.939 | [3] 0.987 | [4] 0.999 | [16] 0.991 | [5] 0.917 | [18] 0.99 | [19] 0.935 | [20] 0.872 | [8] 0.992 | [9] 0.934 | [10] 0.929
